Measured values from PubChem BioAssay (NCATS).
Inconclusive results are not listed. Activity calls are given as the source filed them. Calls follow the shape of the dose curve; as a rule, active = well fitted curve in the direction sought with a large enough effect; inconclusive = small, poorly fitted or top-dose-only effect, or another doubt; inactive = no such curve, though single readings can be large; an effect the other way counts as inactive or inconclusive.

Columns and labels:
[1] = Quantitative High-Throughput drug screen in 47 multiple myeloma cell lines against the NCATS MIPE library collection: MMM1_PLB cell viability assay (AID 1918976); also: nearly all actives have a fitted effect of over 35% in size; also: potency is read from the fitted curve at half-maximal effect
Outline: (§1)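 qHTS format: cells plated (500/well), pin-dosed with MIPE 4.0 compounds, kept 48 h at 37 °C. Readout was CellTiter-Glo luminescence, median RLU.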

[2] = Quantitative High-Throughput drug screen in 47 multiple myeloma cell lines against the NCATS MIPE library collection: MOLP8_DSMZ cell viability assay (AID 1918977); also: nearly all actives have a fitted effect of over 45% in size; also: potency is read from the fitted curve at half-maximal effect
Outline: as §1

[3] = Quantitative High-Throughput drug screen in 47 multiple myeloma cell lines against the NCATS MIPE library collection: NCIH929_DSMZ cell viability assay (AID 1918978); also: nearly all actives have a fitted effect of over 35% in size; also: potency is read from the fitted curve at half-maximal effect
Outline: as §1

[4] = Quantitative High-Throughput drug screen in 47 multiple myeloma cell lines against the NCATS MIPE library collection: MM1R_ATCC cell viability assay (AID 1918981); also: nearly all actives have a fitted effect of over 35% in size; also: potency is read from the fitted curve at half-maximal effect
Outline: as §1

[5] = Quantitative High-Throughput drug screen in 47 multiple myeloma cell lines against the NCATS MIPE library collection: LP1_DSMZ cell viability assay (AID 1918982); also: nearly all actives have a fitted effect of over 35% in size; also: potency is read from the fitted curve at half-maximal effect
Outline: as §1

[6] = Quantitative High-Throughput drug screen in 47 multiple myeloma cell lines against the NCATS MIPE library collection: L363_DSMZ cell viability assay (AID 1918984); also: nearly all actives have a fitted effect of over 40% in size; also: potency is read from the fitted curve at half-maximal effect
Outline: as §1

[7] = Quantitative High-Throughput drug screen in 47 multiple myeloma cell lines against the NCATS MIPE library collection: KMS34_JCRB cell viability assay (AID 1918985); also: nearly all actives have a fitted effect of over 40% in size; also: potency is read from the fitted curve at half-maximal effect
Outline: as §1

[8] = Quantitative High-Throughput drug screen in 47 multiple myeloma cell lines against the NCATS MIPE library collection: XG6_PLB cell viability assay (AID 1919865); also: nearly all actives have a fitted effect of over 40% in size; also: potency is read from the fitted curve at half-maximal effect
Outline: as §1

[9] = Quantitative High-Throughput drug screen in 47 multiple myeloma cell lines against the NCATS MIPE library collection: KMS20_JCRB cell viability assay (AID 1918973); also: nearly all actives have a fitted effect of over 45% in size; also: potency is read from the fitted curve at half-maximal effect
Outline: (§2)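 Myeloma cells (500 per well) were exposed to MIPE 4.0 compounds by pin transfer and incubated 48 hours at 37C, 5% CO2. Viability was read as ATP by CellTiter-Glo luminescence, normalised to DMSO (100%) and media-only (0%) wells.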

[10] = Quantitative High-Throughput drug screen in 47 multiple myeloma cell lines against the NCATS MIPE library collection: KMS21BM_JCRB cell viability assay (AID 1918974); settings: ATP luminescence, 48 h; also: potency is read from the fitted curve at half-maximal effect
Outline: as §2

[11] = Quantitative High-Throughput drug screen in 47 multiple myeloma cell lines against the NCATS MIPE library collection: KMS26_JCRB cell viability assay (AID 1918975); settings: KMS26 myeloma cells viability, CellTiter-Glo ATP, 48 h; also: potency is read from the fitted curve at half-maximal effect; nearly all actives have a fitted effect of over 45% in size
Outline: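 Viability readout: CellTiter-Glo luminescence following 5 min room-temperature incubation with reagent. Prior exposure: 48 h, 37C, humidified 5% CO2, 500 cells per well.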

[12] = Quantitative High-Throughput drug screen in 47 multiple myeloma cell lines against the NCATS MIPE library collection: MM1S_ATCC cell viability assay (AID 1918980); settings: MM1S myeloma viability, CellTiter-Glo ATP luminescence, 48 h; also: potency is read from the fitted curve at half-maximal effect; nearly all actives have a fitted effect of over 45% in size
Outline: as §1

[13] = Quantitative High-Throughput drug screen in 47 multiple myeloma cell lines against the NCATS MIPE library collection: KMS28PE_JCRB cell viability assay (AID 1918983); settings: KMS28PE multiple myeloma viability, CellTiter-Glo ATP, 48 h
Outline: as §1

[14] = Quantitative High-Throughput drug screen in 47 multiple myeloma cell lines against the NCATS MIPE library collection: OCIMY7_PLB cell viability assay (AID 1918987); settings: OCI-MY7 myeloma viability, CellTiter-Glo ATP, 48 h; also: potency is read from the fitted curve at half-maximal effect; nearly all actives have a fitted effect of over 65% in size
Outline: as §1

[15] = Quantitative High-Throughput drug screen in 47 multiple myeloma cell lines against the NCATS MIPE library collection: OCIMY5_PLB cell viability assay (AID 1918988); settings: OCI-MY5 myeloma viability, ATP luminescence, 48 h; also: potency is read from the fitted curve at half-maximal effect; nearly all actives have a fitted effect of over 65% in size
Outline: as §1

[16] = Quantitative High-Throughput drug screen in 47 multiple myeloma cell lines against the NCATS MIPE library collection: OPM1_PLB cell viability assay (AID 1918989); also: nearly all actives have a fitted effect of over 40% in size; also: potency is read from the fitted curve at half-maximal effect
Outline: as §1

[17] = Quantitative High-Throughput drug screen in 47 multiple myeloma cell lines against the NCATS MIPE library collection: SKMM1_PLB cell viability assay (AID 1919863); settings: SKMM1 myeloma viability, CellTiter-Glo ATP, 48 h; viability: stronger effect = lower value; also: nearly all actives have a fitted effect of over 35% in size; also: potency is read from the fitted curve at half-maximal effect; as to viability: series mostly up to about 46 µM
Outline: as §1

[18] = Quantitative High-Throughput drug screen in 47 multiple myeloma cell lines against the NCATS MIPE library collection: U266_ATCC cell viability assay (AID 1919864); also: nearly all actives have a fitted effect of over 35% in size; also: potency is read from the fitted curve at half-maximal effect
Outline: as §1

[19] = Quantitative High-Throughput drug screen in 47 multiple myeloma cell lines against the NCATS MIPE library collection: XG1_PLB cell viability assay (AID 1919866); also: nearly all actives have a fitted effect of over 35% in size; also: potency is read from the fitted curve at half-maximal effect
Outline: as §1

[20] = Quantitative High-Throughput drug screen in 47 multiple myeloma cell lines against the NCATS MIPE library collection: OCIMY1_PLB cell viability assay (AID 1918979)
Outline: as §1

O=C(O)c1nn(Cc2ccc(Cl)cc2Cl)c2ccccc12
inactive: Potency [1] | Potency [2] | Potency [3] | Potency [4] | Potency [5] | Potency [6] | Potency [7] | Potency [8]

C[C@@H]1C[C@@H]([C@H](O)CC2CC(=O)NC(=O)C2)C(=O)[C@@H](C)C1
active: Potency [9] 1660 nM | Potency [10] 526 nM | Potency [11] 132 nM | Potency [1] 662 nM | Potency [2] 296 nM | Potency [3] 1870 nM | Potency [12] 4180 nM | Potency [4] 1660 nM | Potency [5] 118 nM | Potency [13] 1180 nM | Potency [6] 743 nM | Potency [7] 118 nM | Potency [14] 2640 nM | Potency [15] 1660 nM | Potency [16] 833 nM | Potency [17] 296 nM | Potency [18] 1050 nM | Potency [8] 743 nM | Potency [19] 372 nM

COC(=O)C1=CCCN(C)C1
active: Potency [1] 1050 nM
inactive: Potency [3] | outcome [20] | Potency [4] | Potency [5] | Potency [6] | Potency [7] | Potency [16] | Potency [8]

COc1ccc(C(=O)N2CCCC2=O)cc1
active: Potency [12] 296 nM | Potency [15] 662 nM
inactive: Potency [9] | Potency [2] | Potency [4] | viability [17] 101% | Potency [18] | Potency [8] | Potency [19]
